# Measured values from PubChem BioAssay (NCI).
# Values joined by “and” are separate entries in the source; they are usually repeats but may differ in a detail not shown here. Equal entries are not always repeated. The panel holds about 79,000 compounds, 15% with a hit somewhere; the sample as a whole holds those more often. The source holds several records for some structures; these can differ, active in one and inactive in another. Active and inactive are the calls of the source. Cut-off read from the data, not from the text of the source: active = growth inhibition above about 70%; inactive = the rest.
# Tests used:
# [1] = NCI Yeast Anticancer Drug Screen. Data for the rad50 strain (AID 155);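 note: 0% = growth of vehicle-only cultures of the same strain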; details: S. cerevisiae rad50 strain growth inhibition, stronger effect = higher value
# How it was run: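 Readout: growth inhibition relative to vehicle-treated cultures. Compound exposure was carried out in a genetically defined yeast strain deficient in DNA damage repair.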
# [2] = NCI Yeast Anticancer Drug Screen. Data for the mec2-1 strain (AID 157); details: S. cerevisiae mec2-1 strain, stronger effect = higher value
# How it was run: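 mec2-1 yeast strain, carrying an alteration in DNA damage repair or cell cycle control, was exposed to compounds; growth inhibition was measured relative to vehicle-treated controls.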
# [3] = NCI Yeast Anticancer Drug Screen. Data for the sgs1 mgt1 strain (AID 161);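 note: 0% = growth of cultures given vehicle only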; details: S. cerevisiae sgs1 mgt1 strain, stronger effect = higher value
# How it was run: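 This yeast growth screen uses a strain with defined DNA-repair lesions; compound-treated growth is compared with vehicle-treated growth.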
# [4] = NCI Yeast Anticancer Drug Screen. Data for the cln2 rad14 strain (AID 165);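 note: 0% = growth equal to vehicle treated cultures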; details: S. cerevisiae cln2 rad14 strain, stronger effect = higher value
# How it was run: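 Yeast carrying cln2 and rad14 alterations (cell cycle control and DNA damage repair) were exposed to compounds. Growth inhibition was measured against vehicle-treated controls.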
# [5] = NCI Yeast Anticancer Drug Screen. Data for the bub3 strain (AID 167); details: S. cerevisiae bub3 mutant strain, stronger effect = higher value
# How it was run: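 Readout: yeast growth inhibition, expressed relative to vehicle-only wells. The test organism is a mutant strain from a panel with lesions in DNA repair or checkpoint genes.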
# [6] = NCI Yeast Anticancer Drug Screen. Data for the mlh1 rad18 strain (AID 175); details: S. cerevisiae mlh1 rad18 strain growth inhibition, stronger effect = higher value
# How it was run: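 Growth inhibition of the yeast strain was measured after compound exposure and expressed relative to vehicle-treated controls. The strain carries defined defects in DNA damage repair.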
# [7] = at 5.0 µM (retest, dose inferred, filed as 0.5)
# [8] = at 50.0 µM (retest, dose inferred, filed as 5.0)
SMILES,"growth inhibition [1, 7]","growth inhibition [1, 8]",growth inhibition ([1]; at 50.0 µM),"growth inhibition [2, 7]","growth inhibition [2, 8]",growth inhibition ([2]; at 50.0 µM),"growth inhibition [3, 7]","growth inhibition [3, 8]",growth inhibition ([3]; at 50.0 µM),"growth inhibition [4, 7]","growth inhibition [4, 8]",growth inhibition ([4]; at 50.0 µM),"growth inhibition [5, 7]","growth inhibition [5, 8]",growth inhibition ([5]; at 50.0 µM),"growth inhibition [6, 7]","growth inhibition [6, 8]",growth inhibition ([6]; at 50.0 µM)
CC(=O)c1c2ccccc2cc2ccccc12,7% (inactive) and 61% (inactive),74% (active) and 96% (active),68.4% (inactive) and 92.3% (active),9% (inactive) and 44% (inactive),88% (active) and 98% (active),79% (active) and 96.5% (active),6% (inactive) and 45% (inactive),77% (active) and 98% (active),53% (inactive) and 94.7% (active),12% (inactive) and 49% (inactive),89% (active) and 96% (active),72.4% (active) and 89.1% (active),17% (inactive) and 56% (inactive),95% (active) and 97% (active),79.5% (active) and 95.6% (active),9% (inactive) and 46% (inactive),94% (active) and 97% (active),75% (active) and 96.2% (active)
Cc1cc(NS(=O)(=O)c2ccc(N=Nc3cc(N=Nc4ccc(S(=O)(=O)Nc5cc(C)nc(C)n5)cc4)c4c(NC(=O)C(Cl)Cl)cccc4c3OC(=O)C(Cl)Cl)cc2)nc(C)n1 (tested in a mixture with another compound),16% (inactive),76% (active),29.9% (inactive) and 73.2% (active),15% (inactive),92% (active),-17.1% (inactive) and 81.5% (active),8% (inactive),79% (active),-23.1% (inactive) and 69.2% (inactive),16% (inactive),80% (active),-3.85% (inactive) and 41.8% (inactive),21% (inactive),90% (active),-21.5% (inactive) and 77.2% (active),21% (inactive),70% (active),-56.5% (inactive) and 81.5% (active)
CCCC(C)NCCOC(=O)C(c1ccccc1)C1CCCCC1 (configuration not stated),-11% (inactive),49% (inactive),85.6% (active),3% (inactive),36% (inactive),14.2% (inactive),-3% (inactive),60% (inactive),85.5% (active),-2% (inactive),36% (inactive),34.3% (inactive),0% (inactive),49% (inactive),57.5% (inactive),1% (inactive),61% (inactive),73.2% (active)
O=S(=O)(c1ccc(F)cc1)c1ccc(F)cc1,-4% (inactive),-4% (inactive),-4.4% (inactive) and 11.7% (inactive),10% (inactive),19% (inactive),-35.6% (inactive) and -12.2% (inactive),-6% (inactive),-1% (inactive),-3.8% (inactive) and -3.55% (inactive),-5% (inactive),-7% (inactive),3.2% (inactive) and 47.4% (inactive),-1% (inactive),0% (inactive),-4.15% (inactive) and 19.1% (inactive),3% (inactive),10% (inactive),6.7% (inactive) and 35.2% (inactive)
NNC(=O)c1ccc(NC(=O)CSc2nc3ccccc3s2)cc1,-4% (inactive),35% (inactive),92.7% (active),6% (inactive),28% (inactive),79% (active),9% (inactive),59% (inactive),96.2% (active),0% (inactive),48% (inactive),31.2% (inactive),52% (inactive),82% (active),97.8% (active),86% (active),82% (active),98.6% (active)
Cc1c(N)nc(C(CC(N)=O)NCC(N)C(N)=O)nc1C(=O)NC(C(=O)NC(C)C(O)C(C)C(=O)NC(C(=O)NCCc1nc(-c2nc(C(=O)NCCCNCCCCN)cs2)cs1)C(C)O)C(OC1OC(CO)C(O)C(O)C1OC1OC(CO)C(O)C(OC(N)=O)C1O)c1cnc[nH]1 (configuration not stated),92% (active),98% (active),99% (active) and 88.6% (active),37% (inactive),98% (active),99.2% (active) and 88.1% (active),77% (active),98% (active),99% (active) and 88.2% (active),65% (inactive),98% (active),97.7% (active) and 86.5% (active),76% (active),98% (active),99% (active) and 87.9% (active),94% (active),98% (active),98.9% (active) and 90% (active)
CCCCCCCCCCCCN1C(=O)[N+](C)(C)N=C1[O-],6% (inactive),41% (inactive),98.7% (active),4% (inactive),49% (inactive),99.3% (active),7% (inactive),60% (inactive),99.1% (active),-4% (inactive),21% (inactive),97.5% (active),4% (inactive),34% (inactive),98.9% (active),4% (inactive),49% (inactive),99.1% (active)
O=c1ccn(C2CC(O)C(COC(c3ccccc3)(c3ccccc3)c3ccccc3)O2)c(=O)[nH]1 (configuration not stated),1% (inactive) and 22% (inactive),99% (active),49.5% (inactive) and 40.2% (inactive),6% (inactive) and 7% (inactive),100% (active) and 99% (active),98% (active) and 53% (inactive),-1% (inactive),100% (active) and 54% (inactive),42.5% (inactive) and 52.7% (inactive),8% (inactive) and 5% (inactive),99% (active),97.7% (active) and 56% (inactive),7% (inactive) and 1% (inactive),99% (active) and 98% (active),99.5% (active) and 16.2% (inactive),13% (inactive),99% (active) and 98% (active),41.9% (inactive) and 51.7% (inactive)
CCCN(CCC)C(=S)N/N=C/c1ccccn1,99% (active),99% (active),90.5% (active),99% (active),100% (active),93.1% (active),98% (active),99% (active),92.4% (active),98% (active),100% (active),93.5% (active),99% (active),100% (active),92.5% (active),99% (active),99% (active),89.8% (active)
CN(C)/C=C1\CCc2ccc([N+](=O)[O-])cc2C1=O,19% (inactive),21% (inactive),6.9% (inactive),17% (inactive),25% (inactive),0.45% (inactive),24% (inactive),29% (inactive),16.4% (inactive),31% (inactive),17% (inactive),12.1% (inactive),26% (inactive),19% (inactive),21.4% (inactive),29% (inactive),35% (inactive),-28.4% (inactive)
O=C1/C(=C/c2ccc(Cl)cc2)CNC/C1=C\c1ccc(Cl)cc1,83% (active) and 48% (inactive),79% (active) and 71% (active),76.7% (active) and 86.2% (active),76% (active) and 48% (inactive),87% (active) and 78% (active),81.8% (active) and 89.5% (active),88% (active) and 58% (inactive),88% (active) and 91% (active),87.2% (active) and 86.7% (active),69% (inactive) and 44% (inactive),85% (active) and 73% (active),83.8% (active) and 83.5% (active),90% (active) and 46% (inactive),85% (active) and 95% (active),79.9% (active) and 85.3% (active),91% (active) and 66% (inactive),75% (active) and 88% (active),81.2% (active) and 79.2% (active)
CCOCc1ccccc1C(O)(c1ccc(OC)cc1)c1ccc(OC)cc1,5% (inactive) and 1% (inactive),2% (inactive) and 1% (inactive),48.3% (inactive) and 78.8% (active),2% (inactive) and 6% (inactive),9% (inactive) and 11% (inactive),33.4% (inactive) and 72.5% (active),6% (inactive) and -2% (inactive),10% (inactive) and 21% (inactive),60.5% (inactive) and 77.2% (active),3% (inactive) and 5% (inactive),3% (inactive) and 7% (inactive),67% (inactive) and 94.2% (active),3% (inactive) and 14% (inactive),33% (inactive) and 61% (inactive),76.5% (active) and 95.8% (active),3% (inactive) and 5% (inactive),-26% (inactive) and 41% (inactive),74% (active) and 82.8% (active)
O=C1OC2=C(c3ccccc3)CCCC2C1=O (configuration not stated),-1% (inactive),88% (active),83% (active) and -7.3% (inactive),3% (inactive),89% (active),78.5% (active) and 4.7% (inactive),1% (inactive),69% (inactive),93.8% (active) and -3.3% (inactive),-3% (inactive),94% (active),92.5% (active) and 0.1% (inactive),0% (inactive),93% (active),85.4% (active) and -6.2% (inactive),0% (inactive),93% (active),91.7% (active) and 3.8% (inactive)
CCOC(=O)c1ccc(NCc2ccc3ccccc3n2)cc1,-3% (inactive),15% (inactive),71.6% (active),-11% (inactive),14% (inactive),51.5% (inactive),-28% (inactive),44% (inactive),79.4% (active),-6% (inactive),4% (inactive),19.1% (inactive),11% (inactive),55% (inactive),-11.1% (inactive),-2% (inactive),57% (inactive),74.3% (active)
